# How the values were obtained:
# Assay in all cases: PBM binding z-score (relative to random genomic background probes); higher = stronger binding; sequences stand for … in GC…GCGATTGACAGCGTAGAATGAAGG
# [1] = system: RARb homodimer (NR concentration 270 nM)
# Procedure, shortened: (§1)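 Binding z-scores were set against random background probes. The data came from custom Agilent 4×180K protein-binding microarrays carrying double-stranded probes with 34-nt variable regions, incubated 1 h with ligand-free nuclear receptor dimers. Partner-specific antibodies detected binding, and scanned fluorescence was regression-normalized.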
# [2] = system: RARg:RXRa (NR concentration 270 nM, RXRa partner concentration 90 nM)
# Procedure, shortened: as §1
# [3] = system: RARg homodimer (NR concentration 270 nM)
# Procedure, shortened: as §1
# [4] = system: RXRa DBDmut IVT, anti-RXR (DBD mutation: RXRa K156A/R161A, NR concentration 90 nM)
# Procedure, shortened: as §1
# [5] = system: RXRa homodimer (NR concentration 180 nM)
# Procedure, shortened: as §1
# [6] = system: THRa:RXRa (NR concentration 90 nM, RXRa partner concentration 90 nM)
# Procedure, shortened: as §1
# [7] = system: THRa homodimer (NR concentration 90 nM)
# Procedure, shortened: as §1
# [8] = system: VDR:RXRa (NR concentration 270 nM, RXRa partner concentration 90 nM)
# Procedure, shortened: as §1
# [9] = system: VDR homodimer (NR concentration 270 nM)
# Procedure, shortened: as §1
Sequence,PBM binding z-score [1],PBM binding z-score [2],PBM binding z-score [3],PBM binding z-score [4],PBM binding z-score [5],PBM binding z-score [6],PBM binding z-score [7],PBM binding z-score [8],PBM binding z-score [9]
CGTCCAGGGTCAGCAGGTCAGTGAAAGCGACGTG,4.51,6.01,5.75,1.59,5.4,3.61,1.32,4.15,1.25
GTACCAAGGTGAATAAGTCGTTGATGAGTAGGCG,0.43,0.827,0.671,-0.0366,0.742,1.21,0.531,0.0767,0.148
CTACCAAGGTGAACAAGGTTGTTGATTACTATTC,1.02,0.783,0.877,0.73,0.747,2.05,0.944,4.05,0.267
CCTGCTAGGCCATGGTCAGCTAATCTACAGTATG,0.329,-0.00744,0.586,0.152,-0.245,-0.0916,-0.719,-0.543,-0.711
GCGACTGGGGCATCAGCAGCTTACCATAACTTAA,-0.217,-0.328,-0.193,0.178,-0.47,-0.225,-0.422,-0.708,-0.429
TCGAGTAGGTTACCAATGGGGCTTTCAGCTTTCT,0.0343,0.0207,0.23,0.35,0.16,-0.122,-0.536,-0.42,-0.784
TAGAGTAGGTTACCAATGGGGCATTCAGCTTTCT,1.09,1.76,1.12,0.201,0.73,0.389,-0.222,0.34,-0.0971
TTTTGTAGATCAAGCAGGTTAAGAAAGCCTGAGT,0.054,-0.111,-0.119,-0.757,0.19,0.502,-0.555,0.649,0.443
TAGCCTAGGTCCTTGGGCCAGTATAGTACGCATC,-0.937,-0.412,-0.296,-1.27,-0.549,-0.732,-1.37,-0.897,-1.06
AGAATGAGGTTACCAACGATCAGGGAAACGCTTG,0.885,1.97,1.6,1.08,2.45,2.75,0.794,1.28,0.331
TGAATGAGGTTATTAGATCAGGGAACGTTGCAAA,0.387,1.36,0.893,1.46,1.66,2,0.756,0.99,0.942
GCATGTAGATCAAGGTTAAGAAAGACTAAGCTAA,-0.0945,0.235,0.318,0.0216,0.645,1.26,-0.345,0.22,-0.573
CCTTACGGGTCACTGACAGGTTATATCATTTGGA,3.45,5.75,4.58,1.64,5.22,2.96,0.162,3.81,1.32
ATCGAAAGGTCGTGAGGTGAGTATTCAGAAAGGC,3.27,4.51,4.1,1.91,5.4,3.48,1.52,3.7,0.921
CGAACTAGGTCAGAACAGGACACTGAAGGATGAT,2.12,2.35,3.35,0.629,1.37,4.03,0.473,1.14,0.123
AGAACCAGGGCAATGAGTTGATAGCACGGGTGGC,0.48,0.321,0.673,0.0529,0.352,0.225,-0.251,–,0.986
TCTTGTAGATCAACAGGAGGATAAGAAAGATCGA,-0.517,0.227,0.396,0.36,0.432,0.177,-0.392,0.0724,-0.362
ATCTCTAGGTATAGATAGTTCAGTGAATGCAAAT,0.907,0.662,0.781,0.321,0.447,0.433,-0.135,0.666,0.864
CCGACTGGGGCAAGGTTACCAGAACGCACAGCCA,1.39,1.01,1.27,-0.418,1.07,1.06,-0.142,0.0138,-0.475
AGAACGAGGGCACGCTGAGTTGATACCAGAGTAG,1.13,1.91,2.16,1.46,1.44,1.74,0.271,2.23,1.98
GCTATTAGTTGAAATGGCAACCGAATGATTCTCG,-0.503,-0.0997,0.311,0.893,-0.164,-0.279,-0.241,-0.304,0.0264
CGTACAAGGTCAGCAGGTCAGTGAAAGCGACGTG,5.11,6.42,6.72,3.07,5.36,3.93,2.42,4.16,1.68
TCATCTAGGTAAATGCTAGGTGAAAGTCCGATCT,0.149,0.279,0.0447,1.17,0.38,1.28,0.631,0.555,-0.208
AGAATGAGGTTATACATAGATCAGGGAAGAAAGT,0.905,2.03,1.38,1.27,2.42,2.19,0.855,1.5,1.24
ACTATTAGTTGACTTAGGGCAACCAATACGACGC,1.15,0.838,0.945,0.699,0.621,1.66,0.216,0.354,0.251
CTTGCTAGGTCAATGGTCAGCTAAAGCAGCTCGC,2.82,3.48,4.68,1.61,2.34,2.13,0.43,0.921,-0.158
